Source: PubChem (National Center for Advancing Translational Sciences (NCATS))
AID923: qHTS Assay for Allosteric/Competitive Inhibitors of Caspase-1: Spectroscopic Profiling in AFC Spectral Region; compound fluorescence, AFC spectral region (405/520 nm); Potency, µM (top dose mostly 57.5 µM), hits mostly activators; actives 1.1% (n = 75,000)
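Compound autofluorescence profiled at 405 nm ex/520 nm em during kinetic caspase 1 run (50 nM enzyme, 5 uM Ac-WEHD-AFC, HEPES pH 7.5, 10 mM DTT). Titration up to 57 uM; baseline from regression intercept, normalized to AFC standard curve.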
CRE-bla Fsk: alters forskolin-stimulated CRE reporter signaling in CHO cells. CHO CRE-bla reporter (cAMP response element driving beta-lactamase), forskolin EC10, beta-lactamase ratio. Potency, µM (highest dose often 38.2 µM), most hits filed as activators. actives 2.5% (n = 71,000); active = well fitted activation curve with a large enough effect in the signal ratio, with a control signal flat, not every such curve was filed as active; inconclusive = small, poorly fitted or top-dose-only effect, or effect the other way, or a change in a side signal; the % refers to the signal ratio
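Modulation of forskolin-driven signalling is measured in CHO cells carrying a CRE-controlled beta-lactamase reporter. Cells are stimulated with EC10 NKH 477 in the presence of titrated compound for 3 h at 37 °C, then loaded with CCF4 for 2 h at room temperature.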
A350 fluor: A350 region autofluorescence | AID 590 | actives 11% (n = 59,000) | Compound autofluorescence, 340/450 nm, Alexa 350 dye-equivalents; stronger effect = higher value | max dye-equivalent concentration, M; in the data active = max dye-equivalent concentration above about 10 nM; inconclusive = mostly about 1.1 nM to 9.6 nM
4MU fluor: compound fluoresces in the 4-MU spectral region | max dye-equivalent concentration, M | compound autofluorescence, 340/450 nm, 4-MU equivalents; stronger effect = higher value | AID 589 | actives 11% (n = 59,000); in the data active = max dye-equivalent concentration above about 10 nM; inconclusive = mostly about 1.1 nM to 9.6 nM
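Compounds in 100 mM Tris, pH 8.0, incubated 15 min at room temperature, then fluorescence read at 340 nm excitation/450 nm emission. Signal converted to 4-MU dye-equivalent concentration using an on-plate six-point 4-MU standard curve.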
HADH2 inh: blocks human hydroxyacyl-CoA dehydrogenase type II; Potency, µM (top dose mostly 57.1 µM), hits mostly inhibitors; AID 886; actives 3.4% (n = 73,000); recombinant HADH2, NADH fluorescence, beta-hydroxybutyryl-CoA; also: nearly all actives have a fitted effect of over 60% in size
Target sequence (Q99714 whole entry, looked up, one chain of several): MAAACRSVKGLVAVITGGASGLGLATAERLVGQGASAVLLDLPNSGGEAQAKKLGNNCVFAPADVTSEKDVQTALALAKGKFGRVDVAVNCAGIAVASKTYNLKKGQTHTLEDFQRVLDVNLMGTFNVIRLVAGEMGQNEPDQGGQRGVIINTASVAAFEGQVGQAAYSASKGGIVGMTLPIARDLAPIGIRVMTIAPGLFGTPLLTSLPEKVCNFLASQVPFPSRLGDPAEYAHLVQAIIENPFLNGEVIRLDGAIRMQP
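20 nM HADH2 + cpd, 15 min RT; add 1 mM NAD+/90 uM beta-hydroxybutyryl-CoA; kinetic fluorescence 360/450 nm, 4 min. Tris-HCl pH 9.0, 0.01% Tween-20.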
HSD17B inhib: HSD17B dehydrogenase inhibition; Potency, µM (titrated, usually from 57.1 µM), actives largely listed as inhibitors; Q99714; recombinant HSD17B10, NADH fluorescence kinetic; AID 893; actives 7.6% (n = 75,000);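 also: the protocol describes HADH2 (HSD17B10) and not the HSD17B4 of the title; nearly all actives have a fitted effect of over 70% in size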
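20 nM HADH2, pH 9.0 Tris/Tween; cpd preinc 15 min RT; start w/ 1 mM NAD+ + 90 uM b-hydroxybutyryl-CoA; kinetic fluor ex360/em450 q30s x 4 min; delta last-first.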
Of the large screens only hits and unclear results are named; the others gave an inactive call; ! = not active in a repeat. Sampled rows, rich in hits. Any-hit rate of the full collection: about 14%. Unless noted, calls follow the shape of the dose curve; as a rule, active = well fitted curve in the direction sought with a large enough effect; inconclusive = small, poorly fitted or top-dose-only effect, or another doubt; inactive = no such curve, though single readings can be large; an effect the other way counts as inactive or inconclusive.

CCC(=O)O[C@@]1(C(=O)SCF)[C@@H](C)C[C@H]2[C@@H]3C[C@@H](F)C4=CC(=O)C=C[C@@]4(C)[C@]3(F)[C@@H](O)C[C@]21C	none
Cc1ccc(NC(=O)c2ccccc2O)cc1	CRE-bla Fsk inconclusive, A350 fluor 1.2e-08M, 4MU fluor inconclusive, HSD17B inhib inconclusive
CN(C)C(=O)c1ccc(-c2nc(Nc3ccncc3)c3ccccc3n2)cc1	CRE-bla Fsk 13µM, HSD17B inhib inconclusive
O=C(O)C1CC(=O)N(CCC23CC4CC(CC(C4)C2)C3)C(=Nc2ccccc2)S1 (centres undefined)	HSD17B inhib inconclusive (no result: CRE-bla Fsk, A350 fluor, 4MU fluor)
Nc1nonc1C(=O)NCCNCc1cc(Br)ccc1OCc1ccc(F)cc1	A350 fluor 3.8e-08M, 4MU fluor 3.7e-08M
CCOC(=O)c1cn(-c2ccccc2)nc1-c1ccncc1	CRE-bla Fsk 10µM
CCOCCc1nnc(NC(=O)c2cc(OC)c(OC)c(OC)c2)s1	CRE-bla Fsk 10µM
COc1ccccc1NC(=O)N(Cc1ccco1)Cc1cc2c(C)ccc(C)c2[nH]c1=O	CRE-bla Fsk inconclusive, HSD17B inhib 31.6µM
CCOC(=O)C1=C[C@@]2(CC)CCCN3CCc4c(n1c1ccccc41)[C@H]32	CRE-bla Fsk inconclusive, HSD17B inhib inconclusive
N=c1sc2ccccc2n1CCS (tested in a mixture with another compound)	A350 fluor inconclusive, 4MU fluor inconclusive
NCCC[C@@H](CC(=O)N[C@@H]1CCCC[C@H]1C(=O)N[C@H](CC(=O)N[C@@H](CCC(=O)O)CC(=O)O)Cc1ccccc1)NC(=O)C[C@H](Cc1c[nH]c2ccccc12)NC(=O)[C@@H]1CNCC[C@H]1N	none (no result: AID923, A350 fluor, 4MU fluor, HSD17B inhib)
CCCSc1ccc2nc(NC(=O)OC)[nH]c2c1	CRE-bla Fsk 7.9µM, A350 fluor 9.5e-08M!, 4MU fluor 8.4e-08M!
COC(=O)N1CCC[C@@]2(CCN(c3ccncc3)C2)C1	none
CCC1=C2CC[C@H]3C(=O)N(CC(=O)OC)C(=O)[C@H]3[C@H]2[C@@]2(C)C(=O)N(Cc3ccccc3)C(=O)N2C1=O	none (no result: CRE-bla Fsk, A350 fluor, 4MU fluor, HADH2 inh)
C[C@@H]1OC(OC2CC[C@@]3(C)C(CC[C@@]4(C)C3CC=C3C5CC(C)(C)CC[C@]5(C(=O)OC5OCC(O)[C@@H](O)[C@@H]5OC5O[C@@H](C)[C@H](O[C@H]6OC(CO)C(O)C(O)C6O)C(O)C5O)C(O)C[C@@]34C)C2(C)C)C(O)C(O)[C@H]1OC1OCC(O)C(O)[C@H]1O (some centres undefined)	none (no result: CRE-bla Fsk, A350 fluor, 4MU fluor, HADH2 inh)
CC(C)Cn1cnc2c(Sc3c([N+](=O)[O-])ncn3C)nc(N)nc21	none
CCOC(=O)c1c(C)nc2c(C#N)cnn2c1C	CRE-bla Fsk inconclusive, A350 fluor inconclusive, 4MU fluor inconclusive, HADH2 inh inconclusive, HSD17B inhib 32µM
CC[C@H](Cc1c(I)cc(I)c(N)c1I)C(=O)O	none
CCN(CC)CCCNc1cc2n(c(=O)n1)CCc1cc(OC)c(OC)cc1-2	CRE-bla Fsk inconclusive, A350 fluor 1.32e-07M, 4MU fluor 1.11e-07M, HADH2 inh inconclusive, HSD17B inhib 31.6µM
Cn1cccc1C(=O)N1CCC2(CCCN(c3cccc(-c4ccccc4)c3)C2)CC1	none
O=c1cc(CF)[nH]c(=S)[nH]1	none
CCn1c(SC/C=C/c2ccccc2)nnc1-c1cnccn1	CRE-bla Fsk inconclusive, A350 fluor 2.8e-08M, 4MU fluor 2e-08M
CON(C)C(=O)c1nnc2c3ccccc3n(S(=O)(=O)c3ccc(C)cc3)c2n1	none (no result: CRE-bla Fsk, A350 fluor, 4MU fluor)
Cc1cccc(CNc2cc(-c3ccc(C(=O)N(C)C)cc3)ncn2)c1	CRE-bla Fsk inconclusive, HSD17B inhib 32µM
CS(=O)(=O)Nc1cccc(-c2nc(N3CCOCC3)c3ccccc3n2)c1	CRE-bla Fsk 2.5µM
COc1ccccc1CN1CCC2(CC1)CCN(C(=O)c1cccc(F)c1)CC2	none
O=C(CSc1n[nH]c(-c2ccncc2)n1)NC1CCS(=O)(=O)C1 (centres undefined)	CRE-bla Fsk inconclusive, A350 fluor 1.6e-07M, 4MU fluor 1.2e-07M, HSD17B inhib inconclusive
CCC(=O)[C@]12O[C@@]3(C4C(=O)OCCC41)N(CC)C(C)=C(C(=O)OC)C(c1ccccc1)N3C2=O (some centres undefined)	none (no result: CRE-bla Fsk, A350 fluor, 4MU fluor)
CCOC(=O)c1cnn2c(N)c(C#N)nnc12	A350 fluor inconclusive
COc1ccc(/C=C/N(CCc2ccc(OC)c(OC)c2)C(C)=O)cc1	none (no result: CRE-bla Fsk, A350 fluor, 4MU fluor)
COc1cc2c(cc1OC)-c1cc(NC3CCCCCC3)nc(=O)n1CC2	CRE-bla Fsk 1µM, A350 fluor 4.99e-08M, 4MU fluor 4.13e-08M, HADH2 inh inconclusive, HSD17B inhib 25.1µM
